The values below come from PubChem BioAssay AID743172 (National Center for Advancing Translational Sciences (NCATS), 2013).

SMILES strings stand for the structures. Several values for one entry are separate records, joined by “and”; a condition that tells them apart may be missing. Equal entries are not always repeated. Records with an inconclusive call do not appear. Activity calls are given as the source filed them. Calls come from the whole dose curve; as a rule, active = well fitted activation curve with a large enough effect; inconclusive = small, poorly fitted or top-dose-only effect; inactive = no such curve, though single readings can be large or run the other way.

This experiment in a line: Extended Characterization of HPGD Inhibitors: PGE2 Assay in LNCaP Cells. The conditions noted are these: PGE2 HTRF level, 16 h; series mostly up to 100 µM; PGE2 level, % of control (higher = increase): at the top concentration. From the text:
The central role of HPGD is to inactivate prostaglandins such as prostaglandin E2 (PGE2) or prostaglandin D2 (PGD2). These prostaglandins are involved in a number of processes, including inflammation, differentiation, and cellular signaling, which makes HPGD an important target for pharmacological intervention. A number of prostaglandins of particular biological interest have been identified as substrates of HPGD. […] Over-production of PGE2 has been reported to promote tumor-associated neovascularization, cell proliferation, and tumor growth. […] In this orthogonal assay, we set out to measure if compounds were able to increase PGE2 production NIH Chemical Genomics Center [NCGC] NIH Molecular Libraries Probe Centers Network [MLPCN] MLPCN Grant: MH084681 Assay Submitter (PI): Structural Genomics Consortium
A549 cells, LNCaP cells or media were dispensed in 384-well plates (ProxiPlate-384 Plus, PerkinElmer, Shelton, CT) at 5,000 cells/9.9 uL/well using a CappAero384 multichannel pipette (Odense, Denmark). Separately on the plate, 10 uL of PGE2 calibration standards at a starting assay concentration of 5,000 pg/mL (1:2 dilution, 12-points, n = 1, prepared in media, Cisbio, Bedford, MA) were dispensed. Compounds (100 nL, final concentration range from 41.9 nM to 100 uM) were transferred using an ATS Acoustic Liquid Dispenser (EDC Biosystems, Fremont, CA). After being mixed using an automated liquid handler (CyBio, Jena, Germany), samples were incubated (37 deg C, 5% CO2, under a humidified atmosphere) for 16 hours. PGE2 labeled conjugates were added to each well, first 5 uL of PGE2-d2, followed by 5 uL of anti-PGE2-cryptate, centrifuged (1,500 rpm, 15 sec) and incubated (RT, protected from light) for 5 hours. Time-resolved fluorescence intensity (320 nm excitation, 615 and 665 nm emission) was measured using an Envision plate reader (PerkinElmer). Data was expressed as the ratio of 665 nm/615 nm emissions. Concentration (pg/mL) of samples were calculated from a 4-parameter logistic calibration curves of the PGE2 standards.
A general note: TR-FRET usually uses a lanthanide donor and a delayed reading to cut background.
With `COc1cccc(-n2cnc3cc(C(=O)N4CCCCC4)ccc32)c1`, the Potency is 0.28 µM (active). In the case of `O=C(c1ccc2c(c1)ncn2-c1ccc(Cl)cc1)N1CCCCC1`, the Potency was 0.884 µM (active). With `Brc1cnc2nc(SCc3ccccc3)[nH]c2c1`, the Potency is 44.3 µM (active).

Regarding `O=C(c1ccc2c(c1)ncn2-c1cccc(C(F)(F)F)c1)N1CCCCC1`, the Potency is 2.8 µM (active).

Turning to `CC(C)(C)n1cnc2cc(C(=O)N3CCCCC3)ccc21`, the Potency is 0.884 µM (active).

Regarding `Cc1cccc(-n2cnc3cc(C(=O)N4CCC(c5ccccc5)CC4)ccc32)c1`, the “PGE2 level, % of control (higher = increase)” value is 147% (inactive).

Consider `O=[N+]([O-])c1ccc(CSc2nc3ncc(Br)cc3[nH]2)cc1`, for which the Potency was 2.22 µM (active). On the same count and under the same terms, the same measure for `Cc1cccc(-n2cnc3cc(C(=O)N4CCCC(C(F)(F)F)C4)ccc32)c1` (stereo unspecified): 1.76 µM (active); for `Cc1cccc(-n2cnc3cc(C(=O)N4CCCCC4)ccc32)c1`: 702 nM (active) and 884 nM (active); for `CCCCn1cnc2cc(C(=O)N3CCCCC3)ccc21`: 4.43 µM (active).

In the case of `Cc1cc(-c2nnc3n2CCCCC3)c(C)n1-c1cccc(C#N)c1`, the Potency is 1.76 µM (active). On to `O=[N+]([O-])c1cccc(CSc2nc3ncc(Br)cc3[nH]2)c1`, for which the “PGE2 level, % of control (higher = increase)” value was 469% (inactive). On to `N#Cc1ccccc1CSc1nc2ncc(Br)cc2[nH]1`, for which the Potency was 35.2 µM (active). Consider `Cc1cccc(-n2cnc3cc(C(=O)N4CCC(Cc5ccccc5)CC4)ccc32)c1`, for which the “PGE2 level, % of control (higher = increase)” value is 144% (inactive). `CC(C)(C)c1ccc(-n2cnc3cc(C(=O)N4CCCCC4)ccc32)cc1`: the Potency is 4.43 µM (active). Consider `N#Cc1ccccc1CNc1nc2ncc(Br)cc2[nH]1`, for which the “PGE2 level, % of control (higher = increase)” value is 143% (inactive).
